Compound activity: PubChem BioAssay, National Center for Advancing Translational Sciences (NCATS)
NS1 inh: qHTS Assay for Inhibitors of Influenza NS1 Protein Function; Potency, µM (doses to about 46.1 µM), for the others: top-dose activity, positive = more growth; 270,000 compounds, 0.4% hits; calls by dose curve; also: actives are rising curves; nearly all actives have a fitted effect of over 50% in size
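Recovery from NS1-induced slow growth read by OD600 in budding yeast switched to galactose assay medium (pH 6.0, -URA) at 1:100 dilution. Compound 23 nl per well; the matching strain lacking NS1 serves as control.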
VACV Venus inh: qHTS for Stage-Specific Inhibitors of Vaccinia Orthopoxvirus: Venus Reporter Primary qHTS; Vaccinia virus Venus reporter expression, fluorescence; Potency, µM (highest dose often 36.5 µM), without a hit: at the top dose activity change, negative = inhibition, actives largely listed as inhibitors; 330,000 compounds, 0.46% hits; AID 720580, 2013; calls by dose curve; tested in A549 cells; also: % is scaled to controls: 0 for no effect and ±100 for the full control effect; nearly all actives have a fitted effect of over 30% in size
HCV inh: qHTS Assay for Inhibitors of Hepatitis C Virus (HCV) | Huh7.5.1 HCVcc-Cre infection, luciferase reporter, 44 h | 340,000 compounds, 3.4% hits | AID 651820, 2012 | Potency, µM (doses to about 41.8 µM), without a hit: at the top dose activity change, negative = inhibition, most hits filed as inhibitors; also: % is scaled to controls: 0 for no effect and ±100 for the full control effect
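After 44 h co-culture of compound, cells and HCVcc-Cre (~0.5 moi), substrate is added for 15 min at room temperature and luciferase measured over 15 sec. Cells were seeded at 1,000/well and pre-cultured 4 h.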
Pf growth 48h: Primary qHTS for delayed death inhibitors of the malarial parasite plastid, 48 hour incubation. P. falciparum luciferase growth in erythrocytes, 48 h. Potency, µM (highest dose often 28.7 µM), for the others: at the highest dose activity change, negative = inhibition, most hits filed as inhibitors. 310,000 compounds, 5.9% hits; also: % is scaled to controls: 0 for no effect and ±100 for the full control effect
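Growth was read as firefly luciferase luminescence after a 48 h, 37 C, 5% CO2 exposure of compounds to reporter-bearing P. falciparum cultures (0.1% parasitemia, 2% hematocrit final) in Albumax-supplemented RPMI 1640.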
Vaccinia mCherry: qHTS for Stage-Specific Inhibitors of Vaccinia Orthopoxvirus: mCherry Reporter Primary qHTS. Vaccinia virus mCherry reporter infection, fluorescence. Potency, µM (doses to about 36.5 µM), for the others: at the highest dose activity change, negative = inhibition, hits mostly inhibitors. 310,000 compounds, 0.63% hits; calls by dose curve; tested in A549 cells; also: % is scaled to controls: 0 for no effect and ±100 for the full control effect; nearly all actives have a fitted effect of over 35% in size
Pf growth 96h: Primary qHTS for delayed death inhibitors of the malarial parasite plastid, 96 hour incubation; P. falciparum luciferase reporter growth, 96 h; Potency, µM (highest dose often 28.7 µM), for the others: at the top dose activity change, negative = inhibition, hits mostly inhibitors; 320,000 compounds, 6.9% hits; also: % is scaled to controls: 0 for no effect and ±100 for the full control effect
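Plates of compound plus infected erythrocytes (2% hematocrit, 0.05% parasitemia final) incubate 96 hours, 37 C, 5% CO2. Detection reagent added; reduced luminescence from the parasites' luciferase reporter flags inhibition.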
Numbers without * were called inactive; i = inactive; ? = inconclusive; · = not tested or not shown; [ ] = another dose, or the depositor's remark. A selection: hits, their analogues and other compounds. The true share with any hit is near 11%. Unless noted, calls follow the shape of the dose curve; as a rule, active = well fitted inhibition curve with a large enough effect; inconclusive = small, poorly fitted or top-dose-only effect, or another doubt; inactive = no such curve, though single readings can be large or run the other way. Potency is read from the fitted curve at half-maximal effect.

SMILES | NS1 inh | VACV Venus inh | HCV inh | Pf growth 48h | Vaccinia mCherry | Pf growth 96h
CC1(C)N=C(N)NC(Nc2ccccc2Cl)=N1 | · | -0.1% | -8.5% | -33.8% | -6.7% | 31.0%
COc1ccc(NC(=O)c2cc(-c3ccncc3)nc3ccccc23)c(OC)c1 | · | 21.1% | ? | · | 6.0% | ·
COc1ccc(C(=O)OCC(=O)Nc2ccc(F)cc2F)cc1OC | -9.6% | -4.7% | -5.6% | 33.6% | -12.3% | 9.2%
Cc1cccc(N2C(=O)CC(N3CCN(c4cccc(C(F)(F)F)c4)CC3)C2=O)c1 (stereo not drawn) | 1.3% | · | 12.7% | -13.1% | · | 0.3%
COc1ccc(C(c2nnnn2Cc2ccc(F)cc2)N2CCN(c3ccc(OC)cc3)CC2)cc1 (stereo not drawn) | -30.4% | -15.8% | -22.3% | 10.4µM* | · | 50.1%
CC1CCN(CCCn2c(=S)[nH]c3c(sc4ccccc43)c2=O)CC1 | · | -16.4% | -2.6% | 39.8% | -1.1% | -31.2%[5.75 µM]
Cc1ccc([C@H]2C[C@H](O)[C@@H](n3cc(C4CC4)nn3)CN2Cc2cccs2)cc1 | · | 11.2µM* | · | · | ? | ·
CC(C)CNS(=O)(=O)c1cc(C(=O)OCC(=O)N2CCOCC2)c(Cl)cc1Cl | -5.0% | 10.0% | -13.2% | ? | -12.5% | -6.8%
O=C(Cc1ccc(Cl)cc1)NCCS(=O)c1ccc(Cl)cc1 (stereo not drawn) | -11.1% | -13.2% | -2.6% | 7.9% | · | 1.17µM*
Cc1ccccc1C(=O)NCC(=O)Nc1ccc(C)c(S(=O)(=O)N2CCCCCC2)c1 | -5.9% | -15.6% | 8.91µM* | -6.8% | -10.9% | ?
Cn1nc(-c2ccccc2)c(C(O)c2ccccc2C(F)(F)F)c1Cl (stereo not drawn) | -0.6% | · | 15.6% | ? | · | ?
CCC(=NCCC(c1ccccc1)c1ccccc1)c1c(O)[nH]c(=O)[nH]c1=O | 21.8% | -23.2% | ? | -23.4% | -14.5% | ?
CC(C)C(=O)NC(Nc1cc(C(F)(F)F)ccc1Cl)C(Cl)(Cl)Cl (stereo not drawn) | 0.9% | -18.3% | 3.8% | ? | i | 13.1µM*
COc1ccc(C(=O)c2c(C)n(CCN3CCOCC3)c3ccccc23)cc1 | · | · | · | -14.7% | · | 12µM*
C=CCOc1ccc(/C=N/NC(=O)CN2CCCCC2)cc1OC | 14.7% | -12.2% | 5.1% | -16.8% | i | -23.9%
O=C(NC1CCCC1)C(c1ccsc1)N(C(=O)Cc1cccs1)c1ccc(F)cc1 (stereo not drawn) | 1.0% | -6.3% | -0.6% | -1.1% | -15.7% | 27.8%
O=C(/C=C/c1cccnc1)c1cc(F)ccc1O | 0.5% | · | 27.7% | -2.3% | · | ?
CCOC(=O)C1(Cc2cccc(OC)c2)CCN(Cc2ccccc2OC)CC1 | -3.4% | -16.3% | ? | 11.1% | -19.3% | 20.3%
O=C(c1ccccc1)C(CCC(CN1CCOCC1)C(=O)c1ccccc1)CN1CCOCC1 (stereo not drawn) | -30.9% | 7.94µM* | 5.62µM* | -20.9% | · | ?
O=C(CN1CCCCCC1)NN(Cc1ccccc1)c1ccccc1 | -1.4% | -5.5% | 1.3% | 6.6% | -9.4% | 1.8%
CCN(CC)CCNC(=O)c1[nH]c2ccc(OCc3ccccc3)cc2c1C | · | ? | 10µM* | ? | ? | 10.1%
Cc1ccc(NC(=O)COC(=O)c2ccc(OC(F)F)cc2)cc1S(=O)(=O)N1CCCCC1 | · | · | -19.6% | · | · | ·
CC1CN/C(=C\C(=O)c2ccccc2)C(=O)N1 (stereo not drawn) | -3.8% | -27.7% | -1.2% | 0.0% | · | -24.0%
COc1cc(NCC(=O)Nc2cccc(S(=O)(=O)N3CCCCC3)c2)cc(OC)c1OC | · | · | ? | 1.85µM* | · | ?
CC(=O)Nc1ccc(NC(=O)c2ccc(NS(=O)(=O)c3cccc4cccnc34)cc2)cc1 | 3.7% | -10.8% | -10.8% | ? | -4.6% | -9.8%
SMILES | NS1 inh | VACV Venus inh | HCV inh | Pf growth 48h | Vaccinia mCherry | Pf growth 96h
CCOc1ccccc1C1NC(=O)NC(C)=C1C(=O)OCc1ccccc1 (stereo not drawn) | -1.3% | · | -14.5% | 0.0% | · | 28.8%
CC(=O)N[C@@H](C)c1nc2ccccc2n1CCCN1CCN(c2nc(-c3ccc(C)cc3)cs2)CC1 | 4.1% | ? | 3.55µM* | ? | ? | ?
COc1ccc(OC)c2[nH]c(=O)c(CCNC(=O)c3ccc(S(=O)(=O)N4CCCC4)cc3)cc12 | -41.4% | -11.7% | 11.2µM* | ? | -5.6% | 55.0%
CC(=O)N1CCOc2ccc(S(=O)(=O)N3CCC(C(=O)Nc4ccc(C)c(C)c4)CC3)cc21 | 8.8% | -15.9% | -15.3% | -8.1% | i | ?
CCOc1ccccc1CNCCc1ccc2c(c1)OCO2 | 27.2% | -18.3% | -3.5% | -4.9% | -23.1% | ?
C[C@H](NC(=O)c1ccccc1Cl)C(=O)OC(C(=O)Nc1cc(C(F)(F)F)ccc1Cl)c1ccccc1 (stereo partly drawn) | 25.3% | -16.3% | ? | · | i | 8.28µM*
O=C(NCCC1=CCCCC1)c1cnsn1 | -1.9% | -10.5% | ? | 89.5% | -18.0% | 4.65µM*
CC(C)=CCOc1cc2oc(=O)ccc2cc1O | · | -4.8% | · | · | -15.9% | ·
Nc1c(N(CCC2=CCCCC2)C(=O)c2ccc([N+](=O)[O-])o2)c(=O)[nH]c(=O)n1Cc1ccccc1 | · | -14.2% | ? | 10.4µM* | i | ?
Cc1ccc(-c2csc(N3CCC[C@@H]3C(=O)NCCn3c(-c4ccncc4)nc4ccccc43)n2)cc1 | 3.8% | ? | ? | ? | ? | 3.29µM*
COc1ccc(C(=O)NC(=S)Nc2ccc(CN3CCOCC3)cc2)cc1 | -3.1% | -29.7% | -10.1% | -0.6% | -18.0% | ?
COc1ccc(C(c2nnnn2Cc2cccs2)N2CCN(c3ccc(F)cc3)CC2)cc1OC (stereo not drawn) | -5.0% | -17.4% | -20.5% | 5.86µM* | -24.0% | 13.1µM*
O=c1[nH]c(CN2CC=C(c3ccccc3)CC2)nc2cc(C(F)(F)F)ccc12 | 26.4% | 0.0% | -29.6% | · | · | ?
O=S(=O)(NCc1cccnc1)c1ccc(Cl)c2ccccc12 | -3.9% | 5.7% | 0.3% | 13.2% | -21.4% | 6.1%
CCOc1ccccc1NC(=O)Cn1nnc(-c2ccc(OCC)c(OCC)c2)n1 | 4.6% | ? | 8.91µM* | -11.5% | ? | ·
CCOC(=O)C1CCC(CN(Cc2ccccc2C)S(=O)(=O)c2ccc([N+](=O)[O-])cc2)CC1 (stereo not drawn) | -19.5% | ? | 8.4% | ? | ? | ?
CCC(=O)Nc1ccc(Nc2nc(C)c([N+](=O)[O-])c(Nc3ccc(NC(=O)CC)cc3)n2)cc1 | 13.4% | -20.5% | 10µM* | ? | -16.8% | -25.9%
Cc1ccccc1OCC(=O)Nc1cc(S(=O)(=O)N2CCCCC2)ccc1N1CCN(C)CC1 | -7.0% | ? | 11.2µM* | 4.0% | ? | ?
